# Bioassay records (PubChem)
# Shiga inhibitor = inhibitors of Shiga toxin in Vero cells | Vero cells, Shiga toxin protein synthesis inhibition reporter | 9.2% of 290,000 active | inhibition, % at 38.7 µM; in the data active = inhibition mostly above about 28%, no sharp cut-off; inactive = mostly below about 43%; note: 0% is about no effect
# NS1 function inh = blocks influenza NS1 protein function | Potency, µM (top dose mostly 46.1 µM), for the others: at the highest dose activity, positive = more growth | 0.4% of 270,000 active | AID 2326; calls by dose curve; note: potency is the fitted concentration of half-maximal effect; actives are rising curves; nearly all actives have a fitted effect of over 50% in size
#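 Growth recovery, yeast-based: influenza A NS1 expressed in S. cerevisiae causes slow growth, and suppressors are detected by OD600. The parent strain without NS1 is used as positive control.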
# LmPK inhibitor = LmPK (Leishmania mexicana) enzyme inhibition; Q27686; purified LmPK, Kinase-Glo ATP luminescence, 1 h; 0.37% of 290,000 active; AID 1721; Potency, µM (doses to about 57.5 µM), for inactives: at the top dose activity change, negative = inhibition, hits mostly inhibitors; note: potency is the fitted concentration of half-maximal effect; % is set by controls: 0 for no effect and ±100 for the full control effect
# Target sequence (Q27686 whole entry, looked up): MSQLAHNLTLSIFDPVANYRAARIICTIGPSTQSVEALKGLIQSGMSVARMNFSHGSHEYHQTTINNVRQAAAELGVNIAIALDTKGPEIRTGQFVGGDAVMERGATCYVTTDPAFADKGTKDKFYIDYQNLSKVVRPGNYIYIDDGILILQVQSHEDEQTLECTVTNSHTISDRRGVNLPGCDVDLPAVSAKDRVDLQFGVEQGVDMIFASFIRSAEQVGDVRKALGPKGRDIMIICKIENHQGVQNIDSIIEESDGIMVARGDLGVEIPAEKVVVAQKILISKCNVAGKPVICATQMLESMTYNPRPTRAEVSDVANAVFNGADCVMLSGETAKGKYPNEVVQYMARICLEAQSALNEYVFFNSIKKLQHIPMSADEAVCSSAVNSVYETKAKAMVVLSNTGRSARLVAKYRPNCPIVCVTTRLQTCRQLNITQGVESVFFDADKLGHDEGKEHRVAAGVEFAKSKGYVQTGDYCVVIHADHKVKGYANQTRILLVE
#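 Kinase-Glo luminescence read after 1 h RT reaction of 0.1 nM LmPK with 0.5 mM PEP and 0.1 mM ADP. Activity scaled between uninhibited and enzyme-free controls.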
# Giardia FBPA inh = blocks Giardia fructose-bisphosphate aldolase activity; A8B2U2; purified Giardia FBPA; Potency, µM (doses to about 59.6 µM), inactives show top-dose activity, negative = inhibition, most hits filed as inhibitors; 0.71% of 290,000 active; note: potency is the fitted concentration of half-maximal effect; % is set by controls: 0 for no effect and ±100 for the full control effect; nearly all actives have a fitted effect of over 55% in size
#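 40 nM FBPA preincubated 10 min at RT with compound (up to 57.5 uM final), then substrate plus GAPDH/TPI/NAD/arsenate coupling and diaphorase/resazurin added. Fluorescence read after 20 min at RT, 525/598 nm.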
# Cycloheximide cs = counter-screen for Shiga toxin inhibitors: cycloheximide protein synthesis inhibition; 12% of 300,000 active; max response, %; cell reporter, cycloheximide protein synthesis inhibition counterscreen; in the data active = max response mostly above about 13%, no sharp cut-off; inactive = mostly below about 14%; note: read at 38.3 µM for the half of the compounds with a filed dose; 0% is about no effect
# NS1 inh valid = validation of influenza NS1 protein function inhibitors; shares compounds with NS1 function inh; influenza NS1 function cell assay, 15-point titration; activity change, negative = inhibition, % at 32.9 µM; 1,400 tested, under 10 active; AID 492980; calls by dose curve; note: 0% is about no effect
# Flu PR8 replic = influenza NS1 inhibitors: inhibition of influenza A/PR/8/34 replication; MDCK infected influenza A/PR/8/34, virus titer TCID50; stronger effect = lower value; 30% of 95 active; shares compounds with NS1 function inh; AID 504647; virus titer (log TCID50), log10 TCID50 at 5 µM; call rule not given here
# The depositor's hits bear a star; ? = inconclusive; . = no result shown; + = active, no number. Only some compounds are listed: those with a hit (about 14% of all), similar ones and a draw of the others. Unless noted, calls come from the whole dose curve; as a rule, active = well fitted curve in the direction sought with a large enough effect; inconclusive = small, poorly fitted or top-dose-only effect, or another doubt; inactive = no such curve, though single readings can be large; an effect the other way counts as inactive or inconclusive.
SMILES,Shiga inhibitor,NS1 function inh,LmPK inhibitor,Giardia FBPA inh,Cycloheximide cs,NS1 inh valid,others
CC1CCCCC1NC(=O)C1CCC(CNS(=O)(=O)c2ccccc2)CC1 (centres undefined),-5.1,-2.1%,0.0%,1.5%,-1.8,.,
CC(C)OCCCNC(=O)CCCC(=O)Nc1ccc(OCCc2ccccc2)cc1,1.2,-17.4%,-6.5%,16.9%,2.9,.,
COc1ccc(/C=N/Nc2nc(-c3cccc(S(=O)(=O)N4CCCC4)c3)cs2)cc1OC,+,12.6µM*,-1.1%,-5.8%,14.8,19.0,
O=C(Nc1sc2c(c1C(=O)O)CCCCC2)c1cccnc1,-1.0,7.4%,-0.1%,-13.7%,7.6,.,
O=c1c2c3nc4ccccc4nc3n(Cc3ccccc3)c2ncn1Cc1ccco1,5.4,15.8µM*,2.2%,?,7.1,-14.3,
COCCn1c(=NC(=O)c2cc(-c3cccs3)nc3ccccc23)sc2cc(S(N)(=O)=O)ccc21,-1.0,11.2µM*,-0.1%,-2.4%,1.0,25.6,
COC(=O)C(O)(c1c(C)[nH]n(-c2ccccc2)c1=O)C(F)(F)F (centres undefined),2.6,8.91µM*,-6.5%,-12.0%,11.5,?,
CCc1ccccc1OCCCOc1ccc(OC)cc1,32.0,2.82µM*,-2.0%,0.9%,6.6,-37.6,Flu PR8 replic=8
Cc1ccc(-n2c(SCC(=O)NNC(=S)Nc3ccccc3)nc3ccccc3c2=O)cc1,-2.7,4.47µM*,6.5%,4.0%,2.8,-25.7,
CC(=O)c1c(C(C)=O)c(C)n(-c2nc(-c3cccs3)c(C)s2)c1C,15.0,-17.5%,4.4%,5.1%,-1.4,.,
Cc1[nH]n(-c2ncc(-c3ccccc3)s2)c(=O)c1C(c1ccc(Br)cc1)C(C#N)C#N (centres undefined),41.4,4.47µM*,0.7%,?,14.0,-21.0,
O=C(NCCS(=O)(=O)N1CCN(c2ccccc2F)CC1)c1cc(=O)c2ccccc2o1,2.1,4.3%,6.8%,-2.8%,-1.8,.,
O=C(NNS(=O)(=O)c1ccc([N+](=O)[O-])cc1)C(=O)Nc1cccc(C(=O)O)c1,17.8,-9.0%,18.4%,?,8.1,.,
Cc1ccc2nc(N(CCCN(C)C)C(=O)c3ccc(S(=O)(=O)N4CCCCCC4)cc3)sc2c1,-7.2,3.0%,-3.3%,-28.6%,-3.5,.,
CCOc1cc(/C=N/Nc2nc(-c3cccc(S(=O)(=O)N4CCCC4)c3)cs2)ccc1O,8.9,10µM*,-0.1%,-9.0%,-2.0,18.9,
CCCC(CCC)C(=O)OC1C[C@H]2CC[C@@H](C1)[N+]2(C)C (some centres undefined),-17.5,?,-2.7%,6.8%,-3.7,12.3,
C[C@@H](C(=O)Nc1ccc2ccccc2c1)[C@H]1C[C@]1(C)[C@H](NC(=O)c1cccnc1)c1ccccc1,-15.1,14.1µM*,3.5%,-7.6%,-5.8,-2.7,Flu PR8 replic=8
COCCCn1c(=O)c2sccc2n2c(CCCC(=O)NCc3ccc(F)cc3)nnc12,11.8,0.3%,-2.2%,4.6%,0.9,.,
O=C(CCC(=O)N(CC(=O)NC1CCCC1)c1cccc(F)c1)Nc1nccs1,0.9,8.2%,-3.1%,-16.8%,-1.6,.,
Cc1onc(-c2ccccc2Cl)c1C(=O)N(Cc1nc(-c2ccccc2)no1)C1CCCCC1,11.2,10µM*,2.7%,-0.7%,5.5,-22.9,
COc1ccc(NC(=O)CCC(=O)Nc2nnc(CC(C)C)s2)cc1Cl,4.4,2.3%,-11.1%,.,-8.5,.,
O=C(O)c1cc(NS(=O)(=O)c2ccc(NCc3ccccc3)c([N+](=O)[O-])c2)cc(C(=O)O)c1,-5.3,14.1µM*,16.3%,19.6%,-2.1,33.2,
O=C1/C(=C/c2cccnc2)Oc2cc(OS(=O)(=O)c3ccc(Cl)cc3)ccc21,9.8,3.55µM*,9.9%,2.4%,13.6,30.9,
COc1ccc(C(c2c(NC(=O)c3ccccc3)sc(C)c2C)N2CCN(CCO)CC2)cc1 (centres undefined),55.9*,?,0.9%,18.1%,21.9*,-17.8,
c1ccc(-c2ccc(C3=Nn4c(Cn5nnc6ccccc65)nnc4SC3)cc2)cc1,-22.7,12.6µM*,2.0%,1.0%,-1.0,?,
COC(=O)C1C(O)CC[C@@H]2CN3CCc4c([nH]c5ccccc45)C3C[C@@H]12 (some centres undefined),.,.,.,-8.4%,.,.,
